# Source: PubChem BioAssay AID1508600 (Functional Genomics Laboratory (NCATS/FGL), 2020)
# About 3,700 (7%) of roughly 53,000 sequences were called active.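 Rule for the calls: active = gene knockdowns whose robust z-score for IL-1 alpha signal is at least 2 or at most -2, so actives lie on both sides; inactive = the rest.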 This excerpt belongs to a sample that is enriched for actives.
# Assay: Components of the Cytosolic LPS Sensing Pathway: Gene Identification via Genome-wide siRNA Screen;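 note: robust z of the log signal after scaling to non-targeting control siRNA wells of the plate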
# Conditions: RAW264.7 macrophages, IL-1a HTRF, actives lie on both sides, screened at 100 nM (by protocol), cells primed 5 h with Pam3CSK4 first
# Method in brief: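 Using IL-1a HTRF as read-out, the screen measured release from RAW264.7 cells after 48h siRNA knockdown (100 nM), 5 h Pam3CSK4 priming and 24 h cytosolic LipidA. Values were expressed relative to negative-control wells as robust z-scores.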
row,Sequence,z-score
1,CCUUUACGUUUCUGUGUCUTT against Slc37a4,-1.19 (inactive)
2,GCAGAGGAUAUAAAACAAGTT against Pde2a,-0.86 (inactive)
3,GGCCAGGAGAAGAUUGAACTT against Ccdc42,0.00447 (inactive)
4,CCUAACGGUCAGAAGUUGATT against Ccng1,0.39 (inactive)
5,GCAUGUGGAGAAGAUGAGGTT against Tas2r143,0.793 (inactive)
6,GGUUCUGCCAUGGAGGAAUTT against Svs5,0.0746 (inactive)
7,GGUGCAAGAUCAAGAACUGTT against C1ra,2.78 (active)
8,GGAGGAUAUUGGAACUGCCTT against Lrrc26,0.312 (inactive)
9,GGUGCUGGACAAAUUGAGATT against Cgas,-0.189 (inactive)
10,ACUUCCUGAUUGAGAGAAATT against Olfr497,-0.319 (inactive)
11,GCUCGAGUACCUGUACCUATT against Elfn1,3.11 (active)
12,GGAGAACAACAAAGACAAGTT against Hoxb8,2.69 (active)
13,GCCAGGAGUCCUUUAGGAATT against Tmem159,-0.184 (inactive)
14,GAUGUCCUUCACCUUUGCCTT against Atp5d,-1.9 (inactive)
15,CCUAGAGCUUUUCAGAAUATT against Rsl1d1,0.4 (inactive)
16,GGUAAAAAAUGCUUUCAACTT against Olfr1008,0.696 (inactive)
17,CCGAUUGAAUUACUCAGCATT against Bcas2,0.226 (inactive)
18,GCCAGUAACCAGAAAAUUGTT against Sycp3,-2.01 (active)
19,GGAUCAAUGAAAAUGAGAATT against Fzr1,-0.0554 (inactive)
20,CGGUAUCUACAUCAUAAACTT against Rpsa,0.172 (inactive)
21,GCCGUAUCACCCUAAACUATT against Pxylp1,2.05 (active)
22,CGGUGAUCAAUCAUUGUAATT against Tas2r113,-2.16 (active)

row,Sequence,z-score
1,GGAAAACAAGAAAGAUGAATT against Snupn,-1.05 (inactive)
2,GGAUGGGAUGAAAAUUGAATT against Papolg,-0.566 (inactive)
3,GGAGAAGGUGCUCAAGUUGTT against Henmt1,-2.45 (active)
4,GGUCAUGAAAAUUAAAGCATT against 1110059G10Rik,-2.31 (active)
5,GGUUUGUUUUCAGAUGAAGTT against Washc2,0.155 (inactive)
6,GCAGCAGGAAGGAUCAUUCTT against Ly6h,-0.0488 (inactive)
7,GCUCCAUCUACAAACAAUGTT against Gpr37l1,1.53 (inactive)
8,GGUUCCACAGUGGCAAAUGTT against Vmn1r202,0.957 (inactive)
9,GGAUAUGCAGUGGAACUAUTT against Heph,-2.13 (active)
10,GCUCAAAAAACCGAAAUGATT against Cd274,-1.03 (inactive)
11,GCAGAUACCAUGAUACAGUTT against Med20,-0.154 (inactive)
12,GCUGGACAUCGACUUUGGATT against Prnd,-1.54 (inactive)
13,GGAUUCUCACCAAAUACUUTT against Oprd1,0.305 (inactive)
14,GCAUAGGGUCAUUUCAAGCTT against Kif23,0.0957 (inactive)
15,GGUGCUAUGGAAAAUCAAGTT against Dcaf1,-1.04 (inactive)
16,CCGCCCGCUCAACACUAAUTT against Zfp36l3,-2.39 (active)
17,CCUGCUUGCCAACACCAUATT against Slc39a13,-2.2 (active)
18,GCUGCCUCUUUCUUUGCUUTT against Pllp,-0.769 (inactive)
19,GCCAUGUUUAAGCAAUUGUTT against Vsx1,-0.575 (inactive)
20,GGUGGCACAUAAGAAAUCCTT against Trim66,-1.61 (inactive)
21,GGAGAAGGAUGGAGUGUUUTT against Brms1l,1.8 (inactive)
22,CCCAGGGAGAAUUGACUUGTT against Sertad1,0.0114 (inactive)

row,Sequence,z-score
1,GGGCCUAUGUGCUUUAUAUTT against Usp8,-0.0584 (inactive)
2,CCGAGAUAUGAAUCAAAUUTT against Wars,2.19 (active)
3,GGAGCUUCUUUUCCCUCUATT against Gcgr,-0.684 (inactive)
4,GGAGGACCUUCAGAAACUCTT against Gdap2,1.14 (inactive)
5,CCGUUGGAUACUGUAGUUCTT against Gpr152,0.023 (inactive)
6,GCCGGAAUCCUGUGGAAUCTT against Kat14,6.46 (active)
7,GCACAACAAGCGAUGUCAUTT against Myo9b,-2.13 (active)
8,GCCUGUUUGGUAUUCUUCCTT against Olfr832,-1.19 (inactive)
9,GGAAGACCUAAACAACGGCTT against Dusp10,-1.55 (inactive)
10,GGUAAAUUCAACUGGAAGGTT against Lyar,0.194 (inactive)
11,GCUAUGGUAGCUGAUAACATT against Rell1,1.21 (inactive)
12,GGCCAUUAAAUUUAUCAACTT against Aldh3a1,1.61 (inactive)
13,GCGUGCUGGUUUUCUGAUUTT against Sbno2,0.333 (inactive)
14,UUCUGUGAUCAUGUCUUCUTT against Tuba1b,-1.6 (inactive)
15,GGAACCAAGGAUGUGAAAGTT against Rab13,-2.17 (active)
16,CUCUGUACUUGGGCAGGAATT against Cyp2c65,2.9 (active)
17,CCUAAACCAGUCUUUUCUCTT against Cnep1r1,0.369 (inactive)
18,CCAAUUUGUCAAAACAAUCTT against Slit2,0.681 (inactive)
19,GGAAUGUAUCCAGGACUUCTT against Brd4,-2.46 (active)
20,GCUCAACCUAACUUUGUGGTT against Ccdc3,0.421 (inactive)
21,GGCAAAGAGAUUGACAUUGTT against Kif2c,-0.991 (inactive)
22,GCAAUAAUGGCAAUUACGGTT against Slc35f4,1.13 (inactive)

row,Sequence,z-score
1,GGAGUGUGUAUGGAAAAUATT against Tll1,0.0134 (inactive)
2,GGAGGAACCUAAUUGAAUGTT against Cmbl,0.183 (inactive)
3,GGGCCACAGGAUCUCACUUTT against 1700009J07Rik,-1.88 (inactive)
4,CCUAUGAUUCAGCAAUACUTT against Col17a1,0.677 (inactive)
5,GGAAGAAGCAGGUGAUUAATT against Grb14,-1.24 (inactive)
6,CCAUGACAAUGAAUAUCCUTT against Ms4a19,-1.24 (inactive)
7,GGUGUGGAGUAUGUAUGCUTT against Aplp1,-1.11 (inactive)
8,GGCUCACACUCCUGUUAAUTT against Fam20c,-1.02 (inactive)
9,GCAAAACUGUGUCAGUAUCTT against Slco5a1,0.901 (inactive)
10,GGAAGUGAAUAUUGAGUUUTT against Bccip,2.04 (active)
11,CCGAAAAGUGUGGCGAGAATT against Arid3c,-0.285 (inactive)
12,CGCACUUACCGUGUCCUAUTT against Homer3,0.0495 (inactive)
13,GGACGUAACAAAAUGUUCUTT against P2ry12,0.578 (inactive)
14,GGAAGCUGUGGAGAAACUATT against Acox2,2.22 (active)
15,GGCAUCCUGUUGAAACUGATT against Vezt,-0.962 (inactive)
16,GGGACACAGCUAAAAGCUUTT against Fam20b,0.146 (inactive)
17,GCAUUUAGUGAGUUCAGUGTT against Kirrel3os,0.855 (inactive)
18,CCCAUUAAGGUAUAAUAUCTT against Olfr855,-0.301 (inactive)
19,GGUAGCAUGCUUUUGGUGCTT against Unkl,0.329 (inactive)
20,GGAGAGAUGCCUUUUAAGUTT against Zfp954,-0.252 (inactive)
21,GGCCAGAGUAUCGAUGUUCTT against Slc25a14,-0.566 (inactive)
22,GCAAAUUUUAUCAACCGCATT against Mical3,-0.0618 (inactive)

row,Sequence,z-score
1,GGGAUGACCUGCCAUUCAUTT against Atp7a,3.47 (active)
2,GGUCUUUAUCUACCAUGGGTT against Itga7,-1.29 (inactive)
3,GGAGCUGGUGUUGAGUGAGTT against Slfnl1,-1.81 (inactive)
4,GGAUGAAGGAAUCCAUGCATT against Pcdhga6,-0.133 (inactive)
5,GGAAAACUACUGGAACUGGTT against Irgm1,0.415 (inactive)
6,GCUGCCUAUGGCUUCUUCCTT against Tmem160,-1.37 (inactive)
7,AAUGCAAACAAUGCAAAUGTT against Mt2,-0.174 (inactive)
8,CCUGAAUUACAGGGACCAGTT against Znrd1,3.49 (active)
9,GGGACGGAGAAAAGCUUUUTT against Olfr419,3.92 (active)
10,GGGACUCAGUGUUUAUUGATT against Thsd4,0.216 (inactive)
11,GGAGGAGAAAACAGGAAUUTT against H2-Eb1,-0.03 (inactive)
12,GGACAUCCAACCGUACAUGTT against Ccnd2,0.247 (inactive)
13,CGUAGUCGAUUCAGGAGAGTT against Gm10439,-0.356 (inactive)
14,GGCUUAUGUGAUUUUGAUUTT against Gpr63,-0.628 (inactive)
15,CCAGUUGUGCAAUCAACAATT against Fam98c,-0.367 (inactive)
16,GGUGGAUGAAGAGUAUAAGTT against Phka2,0.338 (inactive)
17,GGCAGAAGCCUAAAACGGUTT against Nudt2,0.00394 (inactive)
18,GAGUGUCUUGAACACAGCCTT against Olfr635,-0.0711 (inactive)
19,GGAUAUUCUUCUUAAGCAGTT against Agbl5,-0.168 (inactive)
20,CGGCAACCGGCACUAUAAATT against Pnoc,0.231 (inactive)
